Compounds with a hit are over-represented: about 1.6% of the library has one in this group of screens.
gsp antag = antagonizes gsp, the McCune-Albright syndrome mutation; 340,000 compounds, 0.4% hits; Potency, µM (series often up to 76.9 µM), for the others: at the highest dose activity change, negative = inhibition, actives largely listed as inhibitors; gsp-mutant cells, cAMP HTRF, 30 min; calls by dose curve; cell line not stated here;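 also: intracellular cAMP measured with PDE inhibitor Ro 20-1724 present during compound exposure; % is scaled to controls: 0 for no effect and ±100 for the full control effect; nearly all actives have a fitted effect of over 65% in size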
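Measurement of cellular cAMP by homogeneous time-resolved fluorescence following a 30 min compound exposure at 37C. The PDE inhibitor […] was present throughout; the assay buffer was DPBS with 0.05% BSA and 0.005% Tween 20.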
gsp ag = activates gsp, the McCune-Albright syndrome mutation; gsp mutant cells, cAMP HTRF, 30 min; Potency, µM (top dose mostly 76.9 µM), without a hit: top-dose activation (cAMP increase), hits mostly activators; 340,000 compounds, 0.13% hits; AID 624287; active = well fitted activation curve with a large enough effect; inconclusive = small, poorly fitted or top-dose-only effect, or another doubt; inactive = no such curve, though single readings can be large or run the other way; cell line not stated here;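 also: phosphodiesterase inhibitor Ro 20-1724 added with compounds to block cAMP breakdown; nearly all actives have a fitted effect of over 60% in size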
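Cells stably selected in G418 were plated at 2000/well, grown 16-24 hr, then given compounds in DMSO with the PDE inhibitor […] (300 uM solution added) for 30 min at 37C; cAMP was read by HTRF.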
FUS suppressor = FUS proteinopathy suppression in yeast; S. cerevisiae FUS-expressing, growth rescue, OD600, 24 h; 390,000 compounds, 0.24% hits; AID 1347120; Potency, µM (series often up to 76.6 µM), actives largely listed as activators;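 also: plate controls were DMSO vehicle for no effect and reference control for full effect; nearly all actives have a fitted effect of over 55% in size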
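Read-out: OD at 600 nm after 24hr at 30C, reporting rescue of FUS-induced yeast toxicity. Cells at OD 0.005 in galactose (2%) minimal medium; compounds tested in a dilution series; CP55940 titration from 92uM final as control.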
Mito fusion yeast = mitochondrial division inhibition or fusion activation. S. cerevisiae fusion-defective mutant growth rescue, CellTiterGlo 48 h. Potency, µM (top dose mostly 46.1 µM), for inactives: top-dose growth rescue (activation), usual class: activators. 320,000 compounds, 0.23% hits. AID 485298; also: % of control where 0% means no effect; nearly all actives have a fitted effect of over 45% in size
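S. cerevisiae fusion-defective temperature-sensitive mutants (e.g. fzo1-1, mgm1-5) grown 48 h at 37C in YPEG (ethanol/glycerol non-fermentable) medium with 23 nl compound per well; growth rescue read as CellTiterGlo luminescence.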
ALOX12 inh = blocks human arachidonate 12S-lipoxygenase. P18054. Potency, µM (top dose mostly 108 µM), without a hit: at the top dose activity change, negative = inhibition, hits mostly inhibitors. 580,000 compounds, 1.1% hits. AID 1671190. purified 12hLO, xylenol orange hydroperoxide absorbance; also: % is scaled to controls: 0 for no effect and ±100 for the full control effect
Target sequence (P18054 whole entry, looked up): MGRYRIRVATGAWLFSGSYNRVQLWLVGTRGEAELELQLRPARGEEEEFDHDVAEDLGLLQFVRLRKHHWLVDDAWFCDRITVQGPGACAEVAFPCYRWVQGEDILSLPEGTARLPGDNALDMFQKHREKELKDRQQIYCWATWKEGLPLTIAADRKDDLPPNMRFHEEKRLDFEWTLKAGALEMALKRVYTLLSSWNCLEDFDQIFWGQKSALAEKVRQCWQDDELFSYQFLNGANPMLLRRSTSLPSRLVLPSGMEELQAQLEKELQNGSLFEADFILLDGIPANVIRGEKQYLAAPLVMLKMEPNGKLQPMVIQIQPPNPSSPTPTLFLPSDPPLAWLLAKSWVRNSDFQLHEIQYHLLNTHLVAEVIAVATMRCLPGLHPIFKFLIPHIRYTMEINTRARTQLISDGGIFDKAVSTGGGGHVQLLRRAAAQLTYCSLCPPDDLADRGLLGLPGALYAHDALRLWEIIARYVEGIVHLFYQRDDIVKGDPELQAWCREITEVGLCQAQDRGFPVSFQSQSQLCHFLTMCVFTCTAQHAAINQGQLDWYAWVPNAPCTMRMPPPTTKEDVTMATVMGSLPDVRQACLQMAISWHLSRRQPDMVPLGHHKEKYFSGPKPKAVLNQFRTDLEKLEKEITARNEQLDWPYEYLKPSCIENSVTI
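Purified human 12hLO at 150 nM in 25 mM Hepes, 0.01% Triton X-100, pH 7.0, preincubated 15 min at room temperature with compound. Reaction started with 40 uM arachidonic acid, 30 min at room temperature. Hydroperoxide measured by Fe-xylenol orange, 573/405 nm absorbance ratio.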
Active calls of the source: *; [ ] = another dose, or the depositor's remark. Unless noted, calls follow the shape of the dose curve; as a rule, active = well fitted curve in the direction sought with a large enough effect; inconclusive = small, poorly fitted or top-dose-only effect, or another doubt; inactive = no such curve, though single readings can be large; an effect the other way counts as inactive or inconclusive. Potency is read from the fitted curve at half-maximal effect.

COc1ccc(/C=C2/SC(=S)N(c3ccc(S(=O)(=O)Nc4nccs4)cc3)C2=O)cc1 was read as gsp antag 31.6µM*, gsp ag 9.3%[15.4 µM], FUS suppressor inactive, Mito fusion yeast 3.6% and ALOX12 inh 437.2%.
`COCCN(CCOC)c1nc(-c2ccc(C)cc2)nc2ccccc12` gave gsp antag 28.2µM*, gsp ag -16.3%, FUS suppressor inactive, Mito fusion yeast -1.7% and ALOX12 inh 12.4%.
For Fc1ccc(NC(=S)Nc2ccc(Cl)cc2)cc1 the results were gsp antag 3.1%, gsp ag -6.2%, FUS suppressor inactive, Mito fusion yeast -7.4% and ALOX12 inh -29.3%.
Screening CC(=O)c1ccc(NS(=O)(=O)c2cccc(C(=O)Nc3ccccc3C(=O)O)c2)cc1 returned gsp antag inconclusive, gsp ag -19.7%, FUS suppressor inactive, Mito fusion yeast 1.8% and ALOX12 inh 31.6µM*.
Screening Fc1ccc(CN2CCCCCCC2)c(F)c1 returned gsp antag 3.9%, gsp ag -43.9%, FUS suppressor inactive, Mito fusion yeast 1.6% and ALOX12 inh 0.447µM*.
`COc1ccc(OC)c(NC(=O)C2(n3cnnn3)CCCCC2)c1` gave ALOX12 inh -4.1%.
Screening Cc1cnc(CCNC(=O)Cc2cccc(F)c2)n1Cc1ccc(F)cc1 returned ALOX12 inh 43.6%.
Screening Clc1ccc2nc(-c3ccco3)c(Cc3ccccc3)n2c1 returned FUS suppressor inconclusive and ALOX12 inh 17.8µM*.
`CN(C(=O)COc1ccccc1F)c1c(N)n(Cc2ccccc2)c(=O)[nH]c1=O` gave ALOX12 inh 2.0%.
`Cc1cc(C)c2nc(SCC(=O)NCCC3=CCCCC3)cc(C)c2c1` gave gsp antag -4.0%, gsp ag -6.9%, FUS suppressor inactive, Mito fusion yeast -3.2% and ALOX12 inh 15.8µM*.
Cc1cc(NC(=O)CSc2ccc3nnc(-c4cccs4)n3n2)no1 was read as gsp antag 13.3%, gsp ag 11.2µM*, FUS suppressor inactive, Mito fusion yeast inconclusive and ALOX12 inh -0.3%.
CC[C@H](C)[C@H]1O[C@]2(CC[C@@H]1C)C[C@@H]1C[C@@H](CC=C(C)[C@@H](O[C@H]3C[C@H](OC)[C@@H](O[C@H]4C[C@H](OC)[C@@H](O)[C@H](C)O4)[C@H](C)O3)[C@@H](C)C=CC=C3CO[C@@H]4[C@H](O)C(C)=C[C@@H](C(=O)O1)[C@]34O)O2 was read as gsp antag inconclusive and FUS suppressor 7.08µM*.
Screening Cc1noc([C@@H](C)NC(=O)Cc2ccccc2)c1C(=O)O returned ALOX12 inh 17.7%[176 µM].
Screening COc1ccc(Cl)cc1C(=O)NC1CCCN(c2cc(-c3ccc(F)cc3)[nH]n2)C1 (configuration not stated) returned ALOX12 inh 27.5%.
Screening Oc1cc2c(cc1C(c1ccc(Cl)c(Cl)c1)N1CCCC1)OCO2 (configuration not stated) returned gsp antag -5.7%, gsp ag 1.2%, FUS suppressor inactive, Mito fusion yeast -0.5% and ALOX12 inh 4.47µM*.
For CC(C)=C1C(=O)NN(c2cccc(Cl)c2)C1=O the results were gsp antag -6.3%, gsp ag 21.5%[15.4 µM], FUS suppressor inactive, Mito fusion yeast 7.7% and ALOX12 inh inconclusive.
Cc1ccc(NC(=S)/N=C(\N)Nc2nc(C)c3cc(C)c(C)cc3n2)cc1C was read as gsp antag 2.8%, gsp ag -16.3%, FUS suppressor inactive, Mito fusion yeast -4.2% and ALOX12 inh 35.5µM*.
`COc1ccc(Nc2nc(-c3ccccc3F)nc3ccccc23)cc1OC` gave gsp antag inconclusive, gsp ag 12.5%, FUS suppressor inactive, Mito fusion yeast -18.6% and ALOX12 inh inconclusive.
For CC(C)Oc1cccc(-c2nnc(CCC(=O)NCCOc3ccccc3)c(=O)[nH]2)c1 the results were ALOX12 inh -2.6%.
Screening COc1ccccc1-c1nnc([C@H]2CCN(Cc3cccnc3)C2)o1 returned ALOX12 inh 34.8%[176 µM].
For COc1cc(OC)cc(C(=O)NC(=S)Nc2ccc(Cl)c(C(=O)O)c2)c1 the results were gsp antag 2.3%, gsp ag 1.2%, FUS suppressor inactive, Mito fusion yeast 0.0% and ALOX12 inh 28.2µM*.
O=C(NCc1ccc(C(F)(F)F)cc1)[C@@H]1Cc2nc[nH]c2CN1Cc1ccc([N+](=O)[O-])cc1 was read as ALOX12 inh 85.0%.
Screening CCCCCNc1ncnc2c1CN(C1CCCNCC1)C(=O)CN2C (configuration not stated) returned ALOX12 inh -24.7%[6.33 µM].
For O=C(O)CNc1ccc(S(=O)(=O)C(F)(F)F)cc1[N+](=O)[O-] the results were gsp antag 3.5%, gsp ag -2.6%[15.4 µM], FUS suppressor inactive, Mito fusion yeast 0.9% and ALOX12 inh 3.98µM*.
Screening CC(C)=CCC1(CO)CCCN(Cc2cscn2)C1 (configuration not stated) returned ALOX12 inh 28.2%.
`Cc1ccc(CN2C[C@@H](CO)[C@H](c3ccccn3)C2)nc1` gave ALOX12 inh 104.2%.
COc1ccc(NC(=O)CCC(=O)c2cccs2)cc1Cl was read as gsp antag -6.0%, gsp ag inconclusive, FUS suppressor inactive, Mito fusion yeast -4.3% and ALOX12 inh 99.0%.
Screening O=C(c1cccc(Cl)c1)N1Cc2ccccc2CC2(CCCN2Cc2ccncc2)C1 (configuration not stated) returned ALOX12 inh 4.4%[6.33 µM].
`Cc1nnc(SCC(=O)Nc2cc(S(=O)(=O)N3CCOCC3)ccc2C)s1` gave gsp antag -2.1%, gsp ag 17.1%[15.4 µM], FUS suppressor inactive, Mito fusion yeast -6.9% and ALOX12 inh -0.2%.
For COCCNC[C@@H]1C=C(C)[C@H](Cc2nnc(-c3ccc(N(C)C)cc3)o2)C[C@H]1C(C)C the results were ALOX12 inh 24.7%[176 µM].
COc1ccccc1NC(=O)Cc1csc(NC(=S)Nc2ccccc2)n1 was read as gsp antag inconclusive, gsp ag 17.7%, FUS suppressor inactive, Mito fusion yeast -0.4% and ALOX12 inh 17.8µM*.
Screening CCOC(=O)c1c(NC(=O)C2CC(Cl)=CCC2C(=O)O)sc2c1CC(C)(C)OC2 (configuration not stated) returned gsp antag 14.1µM*, gsp ag 22.8%[15.4 µM], FUS suppressor inactive, Mito fusion yeast 2.6% and ALOX12 inh inconclusive.
Screening COc1ccc(CCNC(=O)c2ccc(N(C)S(=O)(=O)c3ccc(C)cc3)cc2)cc1OC returned gsp antag 28.2µM*, gsp ag 5.6%, FUS suppressor inactive, Mito fusion yeast 3.9% and ALOX12 inh -6.0%.
For O=C(Nc1cc(Cl)ccc1O)c1snnc1-c1ccccc1 the results were gsp antag 22.4µM*, gsp ag 19.8%, FUS suppressor inactive, Mito fusion yeast -13.2% and ALOX12 inh inconclusive.

High-throughput results as filed in PubChem.
